The text below walks through data of publication PMC7862700, “An all-to-all approach to the identification of sequence-specific readers for epigenetic DNA modifications on cytosine”.

Common to all, as to test: DAPPL (digital affinity profiling via proximity ligation, sequencing); 10 mM Tris-HCl pH 7.5, 50 mM NaCl, 1 mM DTT, 4% glycerol, room temperature, 30 min; GST-TFs on glutathione beads, 16-mer random dsDNA library, 0.1% formaldehyde crosslink after washing; high values mean tight binding
Common to all, as to settings: protein: recombinant; tags: N-terminal GST; dsDNA, one strand shown

One experiment addresses T1, FLI1 (Homo sapiens, UniProt Q01543 1-452).
T1 sequence: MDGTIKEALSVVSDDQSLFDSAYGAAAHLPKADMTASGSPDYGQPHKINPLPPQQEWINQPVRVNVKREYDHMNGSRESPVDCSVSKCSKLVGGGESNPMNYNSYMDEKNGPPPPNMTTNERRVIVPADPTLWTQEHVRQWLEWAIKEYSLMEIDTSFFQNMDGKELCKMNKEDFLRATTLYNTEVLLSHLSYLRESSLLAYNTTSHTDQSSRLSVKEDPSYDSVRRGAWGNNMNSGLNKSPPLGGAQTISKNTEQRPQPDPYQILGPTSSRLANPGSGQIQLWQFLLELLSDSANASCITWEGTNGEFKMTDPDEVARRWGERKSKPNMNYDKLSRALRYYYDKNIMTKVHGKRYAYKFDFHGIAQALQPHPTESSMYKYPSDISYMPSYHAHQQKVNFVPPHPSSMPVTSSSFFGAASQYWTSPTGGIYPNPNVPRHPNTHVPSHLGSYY
The method, boiled down:
(§1)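 Beads coated with glutathione captured GST-fused human transcription factors that had been expressed in yeast, and the factors were then given DNA barcodes and pooled with a tag-only sample. The pools were incubated with 200 nmole of a random double-stranded 16-mer DNA library in Tris/NaCl/DTT/glycerol buffer for 30 min at room temperature, washed, crosslinked with 0.1% formaldehyde and proximity-ligated with BsaI/T4 ligase at 37 °C for 1 h. PCR amplification and Illumina NextSeq500 sequencing came last. Binding signal is each hexamer's read frequency for a factor divided by its frequency for the tag-only sample.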

Another experiment addresses SPI1 (Homo sapiens, UniProt P17947 1-270). The method, boiled down: as §1
A further experiment concerns the target T2, ELF5 (Homo sapiens, UniProt Q9UKW6-2 1-255).
T2 sequence: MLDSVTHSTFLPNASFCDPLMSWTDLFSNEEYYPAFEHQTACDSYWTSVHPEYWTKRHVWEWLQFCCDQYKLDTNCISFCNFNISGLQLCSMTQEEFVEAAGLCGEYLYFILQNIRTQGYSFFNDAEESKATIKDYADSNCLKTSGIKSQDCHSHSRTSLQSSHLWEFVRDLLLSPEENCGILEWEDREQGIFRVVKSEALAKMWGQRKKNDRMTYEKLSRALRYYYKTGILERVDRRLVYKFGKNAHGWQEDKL
The method, boiled down: as §1

Another experiment concerns the target T3, ELK3 (Homo sapiens, UniProt P41970 1-407).
T3 sequence: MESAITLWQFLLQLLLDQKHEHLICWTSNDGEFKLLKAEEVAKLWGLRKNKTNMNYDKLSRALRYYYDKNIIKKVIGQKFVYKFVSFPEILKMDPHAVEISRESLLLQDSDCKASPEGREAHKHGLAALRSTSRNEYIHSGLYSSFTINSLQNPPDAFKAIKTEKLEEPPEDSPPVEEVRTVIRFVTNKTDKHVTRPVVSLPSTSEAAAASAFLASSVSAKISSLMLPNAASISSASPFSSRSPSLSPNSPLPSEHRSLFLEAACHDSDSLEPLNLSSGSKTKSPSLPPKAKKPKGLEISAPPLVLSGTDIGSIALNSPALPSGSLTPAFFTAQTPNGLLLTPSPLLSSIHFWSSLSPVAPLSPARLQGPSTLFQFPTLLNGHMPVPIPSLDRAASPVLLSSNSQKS
The procedure, abridged: as §1

A further experiment addresses CRX (Homo sapiens, UniProt O43186 1-299). The method, boiled down:
as §1

Chain of CRX (O43186 whole entry): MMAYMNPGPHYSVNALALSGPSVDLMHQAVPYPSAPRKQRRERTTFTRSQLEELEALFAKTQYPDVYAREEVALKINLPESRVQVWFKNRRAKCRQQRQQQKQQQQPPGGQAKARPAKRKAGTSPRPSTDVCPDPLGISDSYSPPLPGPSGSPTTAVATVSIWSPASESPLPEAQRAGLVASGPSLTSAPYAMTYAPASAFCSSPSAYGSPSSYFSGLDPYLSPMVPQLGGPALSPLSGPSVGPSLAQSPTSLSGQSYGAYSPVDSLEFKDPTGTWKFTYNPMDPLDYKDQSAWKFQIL

For CGATGC, the binding signal with FLI1 was 1.13 fold enrichment (6-mer frequency, TF over GST control); with SPI1, 1.12 fold enrichment (6-mer frequency, TF over GST control).

With GCCTGA, the binding signal with FLI1 is 1.05 fold enrichment (6-mer frequency, TF over GST control); with SPI1, 1.05 fold enrichment (6-mer frequency, TF over GST control); with ELF5 it was 1.05 fold enrichment (6-mer frequency, TF over GST control).

Regarding GCCCAA, the binding signal is 1.04 fold enrichment (6-mer frequency, TF over GST control) with FLI1 and 1.01 fold enrichment (6-mer frequency, TF over GST control) with SPI1.

ACACGC: the binding signal with FLI1 was 1.15 fold enrichment (6-mer frequency, TF over GST control); with ELK3, 1.12 fold enrichment (6-mer frequency, TF over GST control); with ELF5, 1.02 fold enrichment (6-mer frequency, TF over GST control).

As for TGTAAC, the binding signal in the experiment with FLI1 is 1.29 fold enrichment (6-mer frequency, TF over GST control); with SPI1, 1.36 fold enrichment (6-mer frequency, TF over GST control); with ELK3 it was 1.2 fold enrichment (6-mer frequency, TF over GST control); with ELF5 it was 1.21 fold enrichment (6-mer frequency, TF over GST control).

With CATGCA, the binding signal was 1.1 fold enrichment (6-mer frequency, TF over GST control) with FLI1; 1.02 fold enrichment (6-mer frequency, TF over GST control) with SPI1; 1.02 fold enrichment (6-mer frequency, TF over GST control) with ELK3; 1.01 fold enrichment (6-mer frequency, TF over GST control) with ELF5.

On to GGTATC, for which the binding signal is 1.11 fold enrichment (6-mer frequency, TF over GST control) in the experiment with FLI1 and 1.02 fold enrichment (6-mer frequency, TF over GST control) in the experiment with SPI1.

As for CATCAT, the binding signal in the experiment with FLI1 is 1.06 fold enrichment (6-mer frequency, TF over GST control); with SPI1, 1.11 fold enrichment (6-mer frequency, TF over GST control); with ELF5, 1.07 fold enrichment (6-mer frequency, TF over GST control).

Regarding CATGAC, the binding signal was 1.23 fold enrichment (6-mer frequency, TF over GST control) in the experiment with FLI1; 1.28 fold enrichment (6-mer frequency, TF over GST control) in the experiment with SPI1; 1.17 fold enrichment (6-mer frequency, TF over GST control) with ELK3; 1.12 fold enrichment (6-mer frequency, TF over GST control) in the experiment with ELF5.

As to CAAGTT, the binding signal with FLI1 is 1.11 fold enrichment (6-mer frequency, TF over GST control); in the experiment with ELK3 it was 1.03 fold enrichment (6-mer frequency, TF over GST control); in the experiment with ELF5, 1.03 fold enrichment (6-mer frequency, TF over GST control).

Take CATTGT: the binding signal with FLI1 was 1.2 fold enrichment (6-mer frequency, TF over GST control); in the experiment with SPI1, 1.04 fold enrichment (6-mer frequency, TF over GST control); with ELK3, 1.08 fold enrichment (6-mer frequency, TF over GST control); with ELF5 it was 1.1 fold enrichment (6-mer frequency, TF over GST control).

In the case of TATGTC, the binding signal is 1.05 fold enrichment (6-mer frequency, TF over GST control) with FLI1; 1.06 fold enrichment (6-mer frequency, TF over GST control) in the experiment with SPI1; 1.14 fold enrichment (6-mer frequency, TF over GST control) with ELK3; 1.05 fold enrichment (6-mer frequency, TF over GST control) with ELF5.

On to GTTGTT, for which the binding signal was 1.17 fold enrichment (6-mer frequency, TF over GST control) with FLI1; 1.09 fold enrichment (6-mer frequency, TF over GST control) with SPI1; 1.1 fold enrichment (6-mer frequency, TF over GST control) in the experiment with ELK3; 1.19 fold enrichment (6-mer frequency, TF over GST control) with ELF5.

In the case of TGCCCA, the binding signal is 1.21 fold enrichment (6-mer frequency, TF over GST control) with FLI1; 1.09 fold enrichment (6-mer frequency, TF over GST control) with SPI1; 1.01 fold enrichment (6-mer frequency, TF over GST control) with ELF5.

As for CTGGGC, the binding signal in the experiment with FLI1 was 1.15 fold enrichment (6-mer frequency, TF over GST control); with SPI1 it was 1.05 fold enrichment (6-mer frequency, TF over GST control); with ELK3, 1.02 fold enrichment (6-mer frequency, TF over GST control).

Turning to CGCCTG, the binding signal is 1.11 fold enrichment (6-mer frequency, TF over GST control) with FLI1; 1.1 fold enrichment (6-mer frequency, TF over GST control) in the experiment with SPI1; 1.06 fold enrichment (6-mer frequency, TF over GST control) with ELK3; 1.12 fold enrichment (6-mer frequency, TF over GST control) in the experiment with ELF5.

On to CATGTT, for which the binding signal is 1.05 fold enrichment (6-mer frequency, TF over GST control) in the experiment with FLI1 and 1.04 fold enrichment (6-mer frequency, TF over GST control) with SPI1.

As to TTGTCA, the binding signal with FLI1 was 1.1 fold enrichment (6-mer frequency, TF over GST control); in the experiment with SPI1, 1.16 fold enrichment (6-mer frequency, TF over GST control); with ELK3, 1.13 fold enrichment (6-mer frequency, TF over GST control); in the experiment with ELF5, 1.05 fold enrichment (6-mer frequency, TF over GST control).

On to AGCGCC, for which the binding signal with FLI1 is 1.01 fold enrichment (6-mer frequency, TF over GST control); with ELK3, 1.02 fold enrichment (6-mer frequency, TF over GST control).

On to AAGGGC, for which the binding signal was 1.06 fold enrichment (6-mer frequency, TF over GST control) with FLI1; 1.18 fold enrichment (6-mer frequency, TF over GST control) with ELK3; 1.04 fold enrichment (6-mer frequency, TF over GST control) with ELF5.

As for TGGCCG, the binding signal in the experiment with FLI1 is 1.11 fold enrichment (6-mer frequency, TF over GST control); with SPI1, 1.14 fold enrichment (6-mer frequency, TF over GST control); with ELK3, 1.14 fold enrichment (6-mer frequency, TF over GST control).

GTAGCT: the binding signal with FLI1 was 1.15 fold enrichment (6-mer frequency, TF over GST control); with SPI1 it was 1.09 fold enrichment (6-mer frequency, TF over GST control); with ELK3 it was 1.07 fold enrichment (6-mer frequency, TF over GST control); in the experiment with CRX, 1.02 fold enrichment (6-mer frequency, TF over GST control); with ELF5 it was 1.07 fold enrichment (6-mer frequency, TF over GST control).

Take CATACA: the binding signal is 1.11 fold enrichment (6-mer frequency, TF over GST control) in the experiment with FLI1; 1.05 fold enrichment (6-mer frequency, TF over GST control) in the experiment with SPI1; 1.22 fold enrichment (6-mer frequency, TF over GST control) in the experiment with ELK3.

GCTATC: the binding signal in the experiment with FLI1 was 1.07 fold enrichment (6-mer frequency, TF over GST control); with SPI1, 1.12 fold enrichment (6-mer frequency, TF over GST control); with ELK3 it was 1.12 fold enrichment (6-mer frequency, TF over GST control); with ELF5, 1.04 fold enrichment (6-mer frequency, TF over GST control).

On to ATGCCA, for which the binding signal is 1.01 fold enrichment (6-mer frequency, TF over GST control) with FLI1 and 1.01 fold enrichment (6-mer frequency, TF over GST control) with ELF5.

For the sequence GTTGAC, the binding signal with FLI1 was 1.11 fold enrichment (6-mer frequency, TF over GST control); with SPI1 it was 1.15 fold enrichment (6-mer frequency, TF over GST control); in the experiment with ELK3 it was 1.2 fold enrichment (6-mer frequency, TF over GST control); in the experiment with ELF5, 1.07 fold enrichment (6-mer frequency, TF over GST control).

Take ACAGCA: the binding signal in the experiment with FLI1 is 1.01 fold enrichment (6-mer frequency, TF over GST control); with ELK3, 1.02 fold enrichment (6-mer frequency, TF over GST control).

Take CGTAGC: the binding signal in the experiment with FLI1 is 1.13 fold enrichment (6-mer frequency, TF over GST control); with SPI1, 1.04 fold enrichment (6-mer frequency, TF over GST control); in the experiment with ELF5, 1.05 fold enrichment (6-mer frequency, TF over GST control).

TGATAC: the binding signal with FLI1 is 1.13 fold enrichment (6-mer frequency, TF over GST control); with SPI1, 1.19 fold enrichment (6-mer frequency, TF over GST control); with ELK3, 1.08 fold enrichment (6-mer frequency, TF over GST control); with CRX, 1.1 fold enrichment (6-mer frequency, TF over GST control); in the experiment with ELF5, 1.1 fold enrichment (6-mer frequency, TF over GST control).

Take TCATGT: the binding signal in the experiment with FLI1 is 1.14 fold enrichment (6-mer frequency, TF over GST control); with SPI1 it was 1.15 fold enrichment (6-mer frequency, TF over GST control); in the experiment with ELF5, 1.01 fold enrichment (6-mer frequency, TF over GST control).

Consider ATGCAG, for which the binding signal is 1.09 fold enrichment (6-mer frequency, TF over GST control) with FLI1; 1.06 fold enrichment (6-mer frequency, TF over GST control) with SPI1; 1.06 fold enrichment (6-mer frequency, TF over GST control) with ELF5.

For the sequence CACGCA, the binding signal with FLI1 is 1.11 fold enrichment (6-mer frequency, TF over GST control); in the experiment with ELK3, 1.14 fold enrichment (6-mer frequency, TF over GST control).

Turning to ACCAAA, the binding signal in the experiment with FLI1 was 1.01 fold enrichment (6-mer frequency, TF over GST control); with SPI1, 1.06 fold enrichment (6-mer frequency, TF over GST control).
